Screens from PubChem BioAssay.
OPRM1-OPRD1 ag – agonists of human mu-delta opioid receptor heterodimerization; activation, % at 9.3 µM; P35372+P41143; cells, OPRM1-OPRD1 heterodimerization, luminescence; 340,000 compounds, 0.3% hits
HTR5A ag ctr – HTR5A agonism, opioid heterodimer counter-screen | HTR5A agonist assay, luminescence, cell-based | activation, % at 9.3 µM | 340,000 compounds, 0.61% hits | AID 504692; in the data active means activation mostly above about 9.5%, no sharp cut-off; inactive means mostly below about 7.6%
Target sequence (P47898 whole entry, looked up): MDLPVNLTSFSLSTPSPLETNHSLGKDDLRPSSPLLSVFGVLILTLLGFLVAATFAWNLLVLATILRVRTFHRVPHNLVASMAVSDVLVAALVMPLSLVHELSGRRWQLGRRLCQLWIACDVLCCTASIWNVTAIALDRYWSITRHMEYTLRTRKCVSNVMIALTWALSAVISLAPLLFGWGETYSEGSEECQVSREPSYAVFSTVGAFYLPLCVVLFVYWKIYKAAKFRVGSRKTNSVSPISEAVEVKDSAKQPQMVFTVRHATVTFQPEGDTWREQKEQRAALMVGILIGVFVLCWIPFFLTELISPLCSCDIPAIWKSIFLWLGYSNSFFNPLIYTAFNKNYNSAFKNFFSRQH
HTR5A inv ctr – HTR5A inverse agonism, opioid heterodimer counter-screen. inhibition, % at 9.3 µM. 340,000 compounds, 0.083% hits. HTR5A cell line, luminescence. P47898. AID 504634; in the data active means inhibition mostly above about 23%, no sharp cut-off; inactive means mostly below about 18%
MOR-DOR inv ag – inverse agonists of human mu-delta opioid receptor heterodimerization | AID 504357 | P35372+P41143 | 340,000 compounds, 0.21% hits | inhibition, % at 9.3 µM | cell-based MOR-DOR heterodimer luminescence, inverse agonism; in the data active means inhibition above about 22%, passing the limit was not always enough
MOR-DOR ag conf – OPRM1-OPRD1 heterodimer agonism, confirmation | shares compounds with OPRM1-OPRD1 ag | cells, MOR-DOR heterodimerization, luminescence complementation | activation, % at 9.3 µM | 830 compounds, 45% hits | AID 504904
HTR5A ag counter – counter-screen for OPRM1-OPRD1 agonists: human HTR5A agonism | shares compounds with OPRM1-OPRD1 ag | AID 504905 | 830 compounds, 8% hits | HTR5A agonist counterscreen, cell luminescence | activation, % at 9.3 µM; in the data active means activation above about 17%
A number is an active result; . = inactive; / = not tested or not shown. The list is not random: actives were taken first. Their share in the collection is about 1.1%. Unless noted, no stated cut-off is given here; in the data, active means activation above about 18%; inactive means the rest.

SMILES	OPRM1-OPRD1 ag	HTR5A ag ctr	HTR5A inv ctr	MOR-DOR inv ag	MOR-DOR ag conf	HTR5A ag counter
Cc1ccc(Cl)cc1NC(=O)c1cnn2c1NC(c1ccco1)CC2C(F)(F)F (stereo unspecified)	.	.	.	.	/	/
O=C1Nc2ccc(Br)cc2/C1=C/C(=O)c1ccccc1	18.3	.	.	.	.	.
Oc1ccc(Br)cc1CNc1cccc2cccnc12	19	.	.	.	.	.
CC(=O)NC1=NN(C(C)=O)C(C)(CCS(=O)(=O)c2ccc(Br)cc2)S1 (stereo unspecified)	.	.	.	.	/	/
CCc1ccc2nc(N(CCCN(C)C)C(=O)c3ccc(S(=O)(=O)N(C)C4CCCCC4)cc3)sc2c1	19	.	.	.	50	.
CC(NS(=O)(=O)c1cc2c3c(c1)CCC(=O)N3CCC2)c1ccccc1 (stereo unspecified)	.	.	.	.	/	/
C=C(C)C(=O)Nc1ccc2c(c1)OCCOCCOCCO2	.	.	.	.	/	/
CCN(CC)CCN(C(=O)CCS(=O)(=O)c1ccccc1)c1nc2cc(C)cc(C)c2s1	.	.	.	.	/	/
Oc1ccccc1N1CCN(C(c2ccccc2)c2ccccc2)CC1	26.6	.	.	.	23.4	.
COc1ccc(NC(=O)CN(C)C(=O)c2cn(-c3ccccc3)nc2-c2ccc(Cl)cc2)cc1	.	.	.	.	/	/
N#C/C(=C(/O)C(Cl)(Cl)Cl)c1nc2ccccc2[nH]1	21	.	.	.	.	.
CCc1cccc(C)c1NC(=S)NCc1ccccc1	.	.	.	.	/	/
FC(F)(F)c1ccc(C2[C@H]3CN(Cc4cccnc4)[C@H](c4ccccc4)C34CC2(c2cccnc2)C4)cc1 (stereo partly specified)	49	.	.	.	68	.
CCOC(=O)C1CCCN(c2oc(-c3ccc(OC)cc3)nc2C#N)C1 (stereo unspecified)	.	.	.	.	/	/
CCn1c(SCC(=O)NCC2CCCO2)nc2c([nH]c3ccccc32)c1=O (stereo unspecified)	.	.	.	.	/	/
Cc1cccc(OC(=O)c2ccc3nccnc3c2)c1	.	9.4	.	.	/	/
COC(=O)CCCNC(=O)c1ccc(OC2CCN(CCc3ccccc3)CC2)cc1	38	.	.	.	35	.
CCOC(=O)C1=CN(Cc2cccc(Br)c2)S(=O)(=O)N(CC)C1C (stereo unspecified)	.	.	.	.	/	/
Nc1c2c(nn1-c1ccccc1)CCC2	.	.	.	.	/	/
CC1=C/C(=C(/c2cc(C)c(O)c(Br)c2)c2ccccc2S(=O)(=O)O)C=C(Br)C1=O	.	.	.	.	/	/
COc1cc2ccccc2cc1C(=O)NCC(c1cccs1)N(C)C (stereo unspecified)	72	.	.	.	.	.
COc1ccc(-n2c3c(cc(C(=O)NNc4ccccc4)c2=O)C(=O)CC(C)(C)C3)cc1	128.5	.	.	.	.	.
Cc1cccc(CCN2C(Nc3ccccc3)=NC[C@@H]2CC(C)C)c1	38	.	.	.	.	.
O=C(COC(=O)c1cccnc1)Nc1ccccc1	.	.	.	.	/	/
CCOC(=O)C1=C(Cc2ccc(F)cc2)C(=O)c2ccccc2C1=O	18	.	.	.	.	27
SMILES	OPRM1-OPRD1 ag	HTR5A ag ctr	HTR5A inv ctr	MOR-DOR inv ag	MOR-DOR ag conf	HTR5A ag counter
Cc1cc(/C=C2\SC(=O)N(C)C2=O)c(C)n1-c1ccc(O)cc1	.	.	.	.	/	/
O=C1c2[nH]nc(-c3ccccc3O)c2C(c2ccc(F)cc2)N1Cc1ccco1 (stereo unspecified)	20	.	.	.	.	.
CC(NCc1cc(Br)ccc1OCC(=O)NCc1ccccc1)c1ccccc1 (stereo unspecified)	33	.	.	.	19	.
CCOC(=O)c1c(NC(=O)CN2CCN(S(=O)(=O)c3cc(Cl)ccc3Cl)CC2)sc(C(=O)N(C)C)c1C	18.3	.	.	.	.	.
COc1ccc2[nH]c3c(=O)n(/N=C/[C@H]4C(C)C=C(C)CC4C)c(=O)[nH]c3c2c1 (stereo partly specified)	54	.	.	.	39	.
CC(C)C[C@@]12C(=O)N(c3cccc(Br)c3)C(=O)N1[C@H](c1ccc(F)cc1)[C@@H]1C(=O)N(C3CCCCC3)C(=O)[C@@H]12	.	.	.	.	/	/
COCCCNC(=O)c1sc2ncnc(N3CCc4ccccc4C3)c2c1C	.	.	.	.	/	/
Cc1cccc(C)c1OCC(=O)NC1CC1	.	.	.	.	/	/
CCOC(=O)N1CCc2c(sc3nc4n(c(=O)c23)N=C(c2ccc(OC)cc2)CS4)C1	26	.	.	.	.	.
CC1CN(C(=O)COC(=O)/C=C/c2ccc(C(F)(F)F)cc2)CC(C)O1 (stereo unspecified)	.	.	.	.	/	/
